Data reported in the OligoGym collection.

Target: SLC13A5
Assay: pooled miR-30 sensor sort-seq; sequence = guide strand
Conditions: shRNA
Note: reference of the scale not given here.

Row | Sequence | sensor-assay potency score (higher = more potent)
1 | TACTGGACACACACCTGCCTGG | -0.809
2 | TTTCTTGCTCTCTAGCCCGCAG | -0.697
3 | TTTAATGAGAGCAAGAGCTGGA | 0.762
4 | TTGCTGTCAGGAAACAACTCGT | -0.663

Target: SLC16A5
Assay: as above
Conditions: shRNA

Row | Sequence | sensor-assay potency score (higher = more potent)
5 | TTGAGCAGGAGTGCCAGGCTGA | -0.145
6 | TTGCTTCCCAGGACCGTCTTTG | -0.623
7 | TAGCTAAAGTTGTTGGTGGCGT | -0.44
8 | TAACAAAGTAACCTCCTACTTT | 0.00812
9 | TTCAGTGAAGAAGATGCCGATA | -0.558
10 | TTGGCCTGCAGTACCGCCTTTG | -1.15
11 | ATGTACACGCAGTAGCCTGTGT | -0.541
12 | TTCTGCAGGGCGTAGAAGCTGC | -0.98
13 | TTGCTTGGCCTGCAGTACCGCC | -1.47
14 | TTGCTGGCCTGGAACTCCCATT | -1.48
15 | TAGAAAACATAGCTAAAGTTGT | -0.585
16 | TTGCAGTTCAGTGAAGAAGATG | -1.64

Target: SLC17A2
Assay: as above
Conditions: shRNA

Row | Sequence | sensor-assay potency score (higher = more potent)
17 | TCATAAATCACTGTGAACCATA | -0.911
18 | TCTGATGTTAACATGGAGCAGA | -0.539
19 | TTATGGGGACAGCTCGTCCAGG | -1.25
20 | ATTAGATAGACCTTGCTGCTGA | 0.973
21 | TTTTTTGCTCCAAATATCCCTG | -0.408
22 | TATGTTAGGATGATGGTGCATA | -0.486
23 | TAAACTGACCTGTCCATGCCAT | -0.0582
24 | TTTCGCACAGTGATCAATCTGA | 0.624
25 | AAATTGTACAGCTTGCAGCAGC | -0.887
26 | ATGAACAGAAATCTGGACCTTT | 0.387

Target: SLC17A8
Assay: as above
Conditions: shRNA

Row | Sequence | sensor-assay potency score (higher = more potent)
27 | TAAGACATCTTCTTTTTGGGAC | 0.433
28 | TACAACGATTGTCATAACCATG | -1.63
29 | TACGGTGCTATTGTTGACCATT | -0.977
30 | TAAATCTATAATTTTTTCCGTA | -0.398
31 | TTTACTTAGACTAACCACGTTG | -0.016
32 | TTTTCCATCAACATATACGGTG | -0.405
33 | ATGAGGAACACATTCTGCCATT | -1.42
34 | TATGAGGAACACATTCTGCCAT | 0.122
35 | TATATTATTGTGATTTCCCTGA | 0.059
36 | TTTCCATCAACATATACGGTGC | -0.418
37 | TTACTTAGACTAACCACGTTGG | -0.0532
38 | TTTCATTGTAGTATTTCTCTGT | 0.732
